The record followed here is PubChem BioAssay (Tox21).

Assay [1] is described as follows: qHTS assay to identify small molecule agonists of the TGF-beta/Smad signaling pathway (AID 1346859; active = well fitted activation curve with a large enough effect in the signal ratio in the repeat runs, not every such curve was filed as active; the % refers to the signal ratio; also: series mostly up to about 77 µM). In a few lines: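 Read-out: fluorescence at 460 and 530 nm (405 nm excitation) after a 2 hr room-temperature incubation with beta-lactamase FRET substrate. SBE-bla HEK 293T cells had been treated with test compounds for 5 hr at 37 C.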
For orientation: In qHTS, concentration-response curves come from the screen itself.

Assay [2] has as its target Thyrotropin-releasing hormone receptor (Homo sapiens) (UniProt P34981). Nature of the assay: qHTS assay to identify small molecule agonists of the thyrotropin-releasing hormone receptor (TRHR) signaling pathway (AID 1346891; calls by dose curve;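 also: HEK293 cells expressing TRHR with calcium dye readout; series mostly up to about 58 µM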). Summed up: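 HEK293/TRHR cells, 1500 per well, 18 h 37 °C; Ca dye 2 h 37 °C; pin-tool compound addition (agonist mode); kinetic fluorescence 3 min, 1 s reads; 15 concentrations, triplicate.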

Assay [3] can be described thus: Human pregnane X receptor (PXR) small molecule agonists, qHTS cell viability counter screen (AID 1346977). Also: nearly all actives have a fitted effect of over 50% in size. In a few lines:
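Fluorescence read-out (CellTiter-Fluor) of viability in PXR-Luc HepG2 cells, multiplexed with the luciferase agonist read. Compounds in DMSO added after 5hr plating; 24hr total exposure at 37C, 5% CO2.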

The nature of assay [4]: Caspase-3/7 induction in HepG2 cells by small molecules, qHTS assay (AID 1346978). Also: nearly all actives have a fitted effect of over 15% in size. In a few lines:
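Wild-type HepG2 cells (2,000/well) were settled 5 h at 37 C, 5% CO2, then exposed to compounds in DMSO for 17 h. Caspase-3/7 activity was read by luminescence 30 min after adding Caspase-Glo 3/7 reagent at room temperature.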

The nature of assay [5]: Caspase-3/7 induction in CHO-K1 cells by small molecules, qHTS assay (AID 1346980). Also: nearly all actives have a fitted effect of over 15% in size. In a few lines:
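Wild-type cells were seeded at 1,500 per well and settled 5 hr at 37 C, 5% CO2, then exposed to DMSO-dissolved compounds for 17 hr. Caspase-Glo 3/7 reagent was added, and luminescence was read after 30min at room temperature.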

Assay [6] in a line: Caspase-3/7 induction in HepG2 cells by small molecules, qHTS cell viability counter screen (AID 1346981). Also: series mostly up to about 92 µM; nearly all actives have a fitted effect of over 30% in size. Summed up: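 Fluorescence read-out of live-cell protease activity (CellTiter-Fluor) after 1 hr with reagent. This was measured in the same wells as the caspase-3/7 luminescence, on HepG2 cells exposed to DMSO-dissolved compounds for 16 hr at 37 C.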
Assay [7] addresses Nuclear receptor subfamily 1 group I member 2 (Homo sapiens) (UniProt O75469). In words: Human pregnane X receptor (PXR) small molecule agonists, qHTS assay (AID 1346982). Also: nearly all actives have a fitted effect of over 35% in size. Also: potency is read from the fitted curve at half-maximal effect. Summed up:
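HepG2 PXR-Luc reporter line, 5% charcoal-stripped FBS; 5 hr pre-incubation, compound (DMSO) 24 hr at 37 C/5% CO2; ONE-Glo 30 min RT; luminescence read-out.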

Assay [8] concerns the target Nuclear receptor subfamily 1 group I member 2 (Rattus norvegicus) (UniProt Q9R1A7). In words: Rat pregnane X receptor (rPXR) activation by small molecules, qHTS assay (AID 1346983). Also: nearly all actives have a fitted effect of over 20% in size. Particulars: rPXR luciferase reporter cells, One-Glo luminescence, 24 h; max activation: active compounds read high. In a few lines: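 Cell-based rPXR luciferase reporter assay, 2,000 cells per well, rested 5hr at 37 C before compound addition in DMSO, then 24 hr at 37 C. One-Glo reagent was added and luminescence read after 30 min at room temperature.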

For assay [9], the target named is Nuclear receptor subfamily 1 group I member 2 (Homo sapiens) (UniProt O75469). In words: CYP3A4 induction through human pregnane X receptor (PXR) by small molecules, qHTS assay (AID 1346984). Also: nearly all actives have a fitted effect of over 40% in size. Summed up:
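HepG2-derived DPX-2 line carrying PXR plus a CYP3A4-promoter luciferase reporter; cells plated 5 hr, compound-exposed 24 hr at 37C. CYP3A4 activity probed with 3uM (final) Luciferin-IPA for 3hr, then luciferase read after One-Glo.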

Assay [10] has the same target. In words: Human pregnane X receptor (PXR) activation by small molecules, qHTS assay (AID 1346985). Also: nearly all actives have a fitted effect of over 40% in size. In a few lines:
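DPX-2 cells (HepG2 co-transfected with a PXR response element and a CYP3A4-promoter luciferase construct) were seeded at 2,000 per well, rested 5 hr at 37C, then exposed to DMSO-dissolved compounds for 24 hr. Activation was read as luciferase luminescence.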

Assay [11] deals with Cytochrome P450 2D6 (Homo sapiens) (UniProt P10635). In words: Cytochrome P450 Family 2 Subfamily D Member 6 (CYP2D6) small molecule antagonists: luciferase reporter qHTS assay (AID 1671196). Also: nearly all actives have a fitted effect of over 50% in size. Also: potency is read from the fitted curve at half-maximal effect. In a few lines:
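Luminogenic proluciferin substrate, CYP2D6 enzyme; 10 min RT preincubation with compound, NADPH regeneration system added, 1 h RT. Stop/detection reagent, 20 min RT, luminescence read (RLU). Signal proportional to CYP activity.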

For assay [12], the target named is Cytochrome P450 2C9 (Homo sapiens) (UniProt P11712). In words: Cytochrome P450 Family 2 Subfamily C Member 9 (CYP2C9) small molecule antagonists: luciferase reporter qHTS assay (AID 1671198). Also: series mostly up to about 120 µM; nearly all actives have a fitted effect of over 50% in size. In a few lines: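 CYP2C9 activity was measured with a P450-Glo proluciferin substrate. Enzyme–substrate mix was held with compound for 10 min at room temperature, then NADPH regeneration solution was added for 1 h at 37C. Luciferin product was read as luminescence.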
A general note: In a reporter assay the amount or activity of a reporter protein is the signal.

In assay [13] the target is Cytochrome P450 1A2 (Homo sapiens) (UniProt P05177). Nature of the assay: Cytochrome P450 Family 1 Subfamily A Member 2 (CYP1A2) small molecule antagonists: luciferase reporter qHTS assay (AID 1671199). Also: nearly all actives have a fitted effect of over 50% in size. Also: potency is read from the fitted curve at half-maximal effect. Summed up:
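Luminescence readout (relative luminescence units) after luciferin detection reagent, 20 min RT. Preceded by 1 h room-temperature CYP1A2 reaction with NADPH regeneration solution following 10 min compound preincubation with enzyme and proluciferin substrate. Furafylline positive control.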

Assay [14] has as its target Voltage-gated inwardly rectifying potassium channel KCNH2 (Homo sapiens) (UniProt Q12809). Nature of the assay: Human Ether-a-go-go-Related Gene (hERG) channel small molecule antagonists: fluorescence cell-based qHTS assay (AID 1671200). In a few lines:
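Read-out: thallium influx as a surrogate for potassium, tracked as fluorescence (480 nm ex/540 nm em) every second for 2 min after Stimulus Buffer addition in dye-loaded hERG-U2OS cells.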

For assay [15], the target named is Thyrotropin-releasing hormone receptor (Homo sapiens) (UniProt P34981). Nature of the assay: qHTS assay to identify small molecule antagonists of the thyrotropin-releasing hormone receptor (TRHR) signaling pathway (AID 1346877; active = well fitted inhibition curve with a large enough effect in the repeat runs, not every such curve was filed as active; also: series mostly up to about 51 µM). Summed up:
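HEK293/TRHR cells, 18 h, 37 °C; Ca2+ dye 2 h; cpd 5 min RT; TRH 1 nM final; fluorescence read 3 min, 1 s intervals; 15 concs, triplicate.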

The target of assay [16] is Cytochrome P450 2C19 (Homo sapiens) (UniProt P33261). In words: Cytochrome P450 Family 2 Subfamily C Member 19 (CYP2C19) small molecule antagonists: luciferase reporter qHTS assay (AID 1671197). Also: nearly all actives have a fitted effect of over 65% in size. Also: potency is read from the fitted curve at half-maximal effect. In a few lines:
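Compounds were tested on CYP2C19 activity via proluciferin conversion to luciferin. The 37C, 1 h reaction followed NADPH addition; detection reagent stopped it.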

The target in assay [17] is Cytochrome P450 3A4 (Homo sapiens) (UniProt P08684). Nature of the assay: Cytochrome P450 Family 3 Subfamily A Member 4 (CYP3A4) small molecule antagonists: luciferase reporter qHTS assay (AID 1671201). Summed up:
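Luminescent readout (RLU) proportional to CYP3A4 activity, from luciferin generated off a proluciferin substrate. Enzyme–substrate mix plus compound 10 min at room temp, NADPH regeneration 1 h, detection reagent 20 min.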

Assay [18] is described as follows: Caspase-3/7 induction in CHO-K1 cells by small molecules, qHTS cell viability counter screen (AID 1346979). Also: nearly all actives have a fitted effect of over 35% in size. Also: potency is read from the fitted curve at half-maximal effect. In a few lines: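 CHO-K1 wt, 1,500 cells/well; 5hr pre-incubation 37C/5% CO2; compound pin transfer (DMSO); 16hr exposure; CellTiter-Fluor added, 1hr, fluorescence read.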

Values without a mark were called inactive. Results filed as inconclusive are left out. Calls of active or inactive are those of the source. Unless noted, calls follow the shape of the dose curve; as a rule, active = well fitted curve in the direction sought with a large enough effect in the repeat runs; inconclusive = weak or mixed curves; inactive = no such curve, though single readings can be large; an effect the other way counts as inactive or inconclusive.
% is scaled to controls: 0 for no effect and ±100 for the full control effect.

Cytochrome P450 1A2 (Homo sapiens), sequence (P05177 whole entry, looked up): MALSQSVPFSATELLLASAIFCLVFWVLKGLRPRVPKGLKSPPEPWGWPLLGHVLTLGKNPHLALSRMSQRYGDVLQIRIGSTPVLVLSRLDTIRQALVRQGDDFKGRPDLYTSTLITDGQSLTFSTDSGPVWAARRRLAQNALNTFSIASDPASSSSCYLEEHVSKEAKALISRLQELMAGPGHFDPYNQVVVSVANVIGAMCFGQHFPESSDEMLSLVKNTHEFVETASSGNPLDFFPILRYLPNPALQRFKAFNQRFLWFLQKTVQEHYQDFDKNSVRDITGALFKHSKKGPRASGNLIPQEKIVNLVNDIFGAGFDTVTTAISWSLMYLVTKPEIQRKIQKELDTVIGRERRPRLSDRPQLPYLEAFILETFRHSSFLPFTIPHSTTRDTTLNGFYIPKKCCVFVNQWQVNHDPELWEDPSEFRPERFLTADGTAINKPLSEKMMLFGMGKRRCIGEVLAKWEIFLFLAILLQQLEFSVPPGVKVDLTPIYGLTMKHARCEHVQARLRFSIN
Cytochrome P450 2C9 (Homo sapiens), sequence (P11712 whole entry, looked up): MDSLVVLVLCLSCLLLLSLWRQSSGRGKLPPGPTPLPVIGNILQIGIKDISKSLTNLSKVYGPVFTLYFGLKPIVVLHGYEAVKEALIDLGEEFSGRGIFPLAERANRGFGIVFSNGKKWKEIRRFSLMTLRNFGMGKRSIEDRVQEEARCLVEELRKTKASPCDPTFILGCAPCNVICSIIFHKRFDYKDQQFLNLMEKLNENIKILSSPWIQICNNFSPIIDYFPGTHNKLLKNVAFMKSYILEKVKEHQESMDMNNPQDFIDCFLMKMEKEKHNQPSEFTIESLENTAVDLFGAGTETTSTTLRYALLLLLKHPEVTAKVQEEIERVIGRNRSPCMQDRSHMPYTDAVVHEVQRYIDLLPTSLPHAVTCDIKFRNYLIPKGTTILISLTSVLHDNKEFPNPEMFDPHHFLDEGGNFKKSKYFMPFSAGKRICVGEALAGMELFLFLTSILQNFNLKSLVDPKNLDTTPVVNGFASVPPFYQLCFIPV
Nuclear receptor subfamily 1 group I member 2 (Homo sapiens), sequence (O75469 whole entry, looked up): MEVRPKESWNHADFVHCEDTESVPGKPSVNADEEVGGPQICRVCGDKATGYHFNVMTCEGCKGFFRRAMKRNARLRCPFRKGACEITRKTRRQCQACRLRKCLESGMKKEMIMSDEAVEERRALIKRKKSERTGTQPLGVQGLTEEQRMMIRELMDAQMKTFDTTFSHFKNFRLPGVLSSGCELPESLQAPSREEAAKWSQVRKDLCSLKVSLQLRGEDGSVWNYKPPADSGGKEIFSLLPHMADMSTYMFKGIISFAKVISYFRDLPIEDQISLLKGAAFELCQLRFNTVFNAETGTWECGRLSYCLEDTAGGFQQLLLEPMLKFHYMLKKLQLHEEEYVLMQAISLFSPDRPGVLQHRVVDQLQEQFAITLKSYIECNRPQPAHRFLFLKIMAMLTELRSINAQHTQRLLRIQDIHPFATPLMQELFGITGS
Thyrotropin-releasing hormone receptor (Homo sapiens), sequence (P34981 whole entry, looked up): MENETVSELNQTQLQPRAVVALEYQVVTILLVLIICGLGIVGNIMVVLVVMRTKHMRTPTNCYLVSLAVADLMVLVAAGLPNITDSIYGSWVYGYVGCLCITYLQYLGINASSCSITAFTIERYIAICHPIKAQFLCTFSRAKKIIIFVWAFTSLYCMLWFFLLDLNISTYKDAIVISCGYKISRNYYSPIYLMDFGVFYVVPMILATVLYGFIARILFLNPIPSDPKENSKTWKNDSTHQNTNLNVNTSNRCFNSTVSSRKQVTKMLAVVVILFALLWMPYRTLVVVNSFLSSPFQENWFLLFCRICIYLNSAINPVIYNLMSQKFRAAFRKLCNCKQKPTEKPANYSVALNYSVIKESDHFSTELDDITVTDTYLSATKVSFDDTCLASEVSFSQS
Cytochrome P450 3A4 (Homo sapiens), sequence (P08684 whole entry, looked up): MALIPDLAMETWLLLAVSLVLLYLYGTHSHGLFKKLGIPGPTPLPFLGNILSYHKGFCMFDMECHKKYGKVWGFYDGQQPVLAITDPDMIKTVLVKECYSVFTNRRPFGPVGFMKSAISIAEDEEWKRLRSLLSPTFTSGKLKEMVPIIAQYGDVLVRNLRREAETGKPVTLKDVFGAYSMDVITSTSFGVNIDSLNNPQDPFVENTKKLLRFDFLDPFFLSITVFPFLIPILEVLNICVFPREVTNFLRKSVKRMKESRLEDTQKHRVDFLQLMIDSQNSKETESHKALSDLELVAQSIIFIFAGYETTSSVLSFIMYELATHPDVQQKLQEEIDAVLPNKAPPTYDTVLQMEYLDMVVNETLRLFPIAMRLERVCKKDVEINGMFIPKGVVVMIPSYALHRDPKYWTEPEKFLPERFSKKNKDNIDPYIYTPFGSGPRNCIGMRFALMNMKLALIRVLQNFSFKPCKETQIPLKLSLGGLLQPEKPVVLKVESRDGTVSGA
Cytochrome P450 2D6 (Homo sapiens), sequence (P10635 whole entry, looked up): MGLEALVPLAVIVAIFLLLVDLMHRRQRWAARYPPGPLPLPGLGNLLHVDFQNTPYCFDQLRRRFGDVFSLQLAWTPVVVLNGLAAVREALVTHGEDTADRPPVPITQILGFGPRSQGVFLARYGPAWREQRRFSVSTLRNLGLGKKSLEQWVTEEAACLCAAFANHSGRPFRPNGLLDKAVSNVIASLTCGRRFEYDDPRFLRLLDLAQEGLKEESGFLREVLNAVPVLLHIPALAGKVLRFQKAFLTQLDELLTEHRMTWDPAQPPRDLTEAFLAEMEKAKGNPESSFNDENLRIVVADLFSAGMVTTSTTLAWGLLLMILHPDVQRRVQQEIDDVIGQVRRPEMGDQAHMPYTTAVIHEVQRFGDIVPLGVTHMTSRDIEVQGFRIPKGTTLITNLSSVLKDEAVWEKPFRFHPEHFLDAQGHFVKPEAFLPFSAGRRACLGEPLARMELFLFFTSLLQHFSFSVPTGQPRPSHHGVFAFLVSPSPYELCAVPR
Cytochrome P450 2C19 (Homo sapiens), sequence (P33261 whole entry, looked up): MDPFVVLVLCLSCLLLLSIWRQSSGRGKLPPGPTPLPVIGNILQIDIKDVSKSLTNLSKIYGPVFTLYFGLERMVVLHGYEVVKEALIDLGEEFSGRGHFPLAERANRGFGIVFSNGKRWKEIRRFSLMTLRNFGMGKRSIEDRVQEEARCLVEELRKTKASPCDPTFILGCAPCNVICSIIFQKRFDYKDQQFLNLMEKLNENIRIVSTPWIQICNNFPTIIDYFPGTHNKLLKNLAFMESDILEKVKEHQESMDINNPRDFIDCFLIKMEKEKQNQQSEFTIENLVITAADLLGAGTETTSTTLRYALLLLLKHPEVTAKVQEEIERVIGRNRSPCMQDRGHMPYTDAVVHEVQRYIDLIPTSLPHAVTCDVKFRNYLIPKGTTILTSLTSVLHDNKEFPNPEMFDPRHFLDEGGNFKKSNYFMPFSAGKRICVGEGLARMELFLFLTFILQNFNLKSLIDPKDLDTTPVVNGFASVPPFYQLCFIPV
Voltage-gated inwardly rectifying potassium channel KCNH2 (Homo sapiens), sequence (Q12809 whole entry, looked up): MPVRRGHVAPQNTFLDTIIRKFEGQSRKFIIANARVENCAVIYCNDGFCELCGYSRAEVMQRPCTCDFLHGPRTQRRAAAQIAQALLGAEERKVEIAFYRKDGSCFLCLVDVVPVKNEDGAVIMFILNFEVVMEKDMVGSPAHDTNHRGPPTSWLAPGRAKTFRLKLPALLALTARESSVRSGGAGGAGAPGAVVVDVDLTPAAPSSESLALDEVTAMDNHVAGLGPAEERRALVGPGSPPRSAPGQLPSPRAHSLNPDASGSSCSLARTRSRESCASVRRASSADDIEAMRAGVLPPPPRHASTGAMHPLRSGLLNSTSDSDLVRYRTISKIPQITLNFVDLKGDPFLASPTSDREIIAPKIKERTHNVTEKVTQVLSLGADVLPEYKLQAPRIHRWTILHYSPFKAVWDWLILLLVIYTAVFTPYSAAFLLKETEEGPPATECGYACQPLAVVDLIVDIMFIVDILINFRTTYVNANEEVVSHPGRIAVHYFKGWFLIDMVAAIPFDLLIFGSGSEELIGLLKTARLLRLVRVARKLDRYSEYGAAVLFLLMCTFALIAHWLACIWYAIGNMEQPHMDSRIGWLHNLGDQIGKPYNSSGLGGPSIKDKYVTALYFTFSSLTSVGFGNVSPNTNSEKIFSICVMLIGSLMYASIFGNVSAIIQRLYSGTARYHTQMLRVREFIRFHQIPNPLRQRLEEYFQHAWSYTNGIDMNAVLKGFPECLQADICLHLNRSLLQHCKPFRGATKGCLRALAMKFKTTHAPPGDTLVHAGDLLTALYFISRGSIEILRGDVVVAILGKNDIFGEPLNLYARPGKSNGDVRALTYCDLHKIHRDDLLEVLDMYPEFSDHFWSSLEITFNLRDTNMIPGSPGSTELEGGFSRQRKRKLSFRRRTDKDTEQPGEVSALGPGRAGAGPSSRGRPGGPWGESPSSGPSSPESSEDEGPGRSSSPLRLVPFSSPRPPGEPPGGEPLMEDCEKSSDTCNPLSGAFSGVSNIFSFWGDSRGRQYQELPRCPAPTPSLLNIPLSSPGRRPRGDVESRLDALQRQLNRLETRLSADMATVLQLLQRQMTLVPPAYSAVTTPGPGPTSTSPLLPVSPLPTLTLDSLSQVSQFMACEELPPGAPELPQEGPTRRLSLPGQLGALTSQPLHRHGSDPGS
Nuclear receptor subfamily 1 group I member 2 (Rattus norvegicus), sequence (Q9R1A7 whole entry, looked up): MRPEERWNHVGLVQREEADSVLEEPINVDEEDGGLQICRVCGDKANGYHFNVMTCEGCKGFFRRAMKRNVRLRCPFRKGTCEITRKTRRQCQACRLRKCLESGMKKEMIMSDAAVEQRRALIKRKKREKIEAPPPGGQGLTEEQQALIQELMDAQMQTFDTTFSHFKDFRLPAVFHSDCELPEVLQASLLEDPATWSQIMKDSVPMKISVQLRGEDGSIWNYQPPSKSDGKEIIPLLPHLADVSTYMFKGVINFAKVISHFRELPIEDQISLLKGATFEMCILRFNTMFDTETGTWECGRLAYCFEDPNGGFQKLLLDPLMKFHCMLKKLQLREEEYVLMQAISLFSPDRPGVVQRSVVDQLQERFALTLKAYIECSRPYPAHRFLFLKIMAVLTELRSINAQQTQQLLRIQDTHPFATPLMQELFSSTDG

With `NS(=O)(=O)c1cc2c(cc1C(F)(F)F)NCNS2(=O)=O`, the compound was called inactive in assay [1], in [3], in [4], in [5], in assay [6] and in assay [9]. The outcome in assay [10] was inactive. Moreover, the Potency entry in assay [2], in [7], in assay [11], in assay [12], in assay [13] and in [14] was “inactive” throughout. Moreover, the max activation in assay [8] is -2.82%.

For `C=C(C)C(=O)OCCCC`, the compound was called inactive in assay [1], in assay [15], in assay [3] and in assay [5]. The Potency result in assay [2], in assay [7], in assay [11], in assay [16], in [12] and in assay [13] was “inactive” in each case. The Potency result in assay [14] and in [17] was “inactive” each time.

Regarding `Cc1nc2ccc(Cl)cc2[nH]1`, the call in assay [1], in [15], in assay [4] and in assay [5] was inactive. The Potency result in [2], in [12] and in assay [14] was “inactive” in each case. The Potency in [18] was 17.2 µM (active); in [7], 12.2 µM (active); in assay [16], 39.8 µM (active); in assay [13], 2.82 µM (active).

On to `C[Si](C)(C)O[Si](O)(O)O`, for which the compound was called inactive in [1], in assay [15], in assay [3], in assay [5] and in assay [6]. Moreover, the Potency result in assay [2], in assay [18], in assay [7], in [11], in [12] and in assay [13] was “inactive” each time. The Potency entry in assay [14] and in [17] was “inactive” each time.

In the case of `CCCCS`, the compound was classed as inactive in assay [1], in assay [15], in [3] and in assay [5]. The Potency result in assay [2], in assay [18], in assay [7], in [11], in assay [12] and in [14] was “inactive” in each case. Moreover, the Potency result in [17] was “inactive”.

Consider `O=c1[nH]c(=O)c2cn[nH]c2[nH]1`, for which the call in [1], in [15], in assay [4], in [5] and in [6] was inactive. In addition, the Potency entry in assay [2], in [16], in assay [12], in assay [13], in assay [14] and in assay [17] was “inactive” each time.

For `O=C1c2ccccc2C(=O)N1CO`, the result in [1], in assay [15], in [3], in [5] and in assay [6] was inactive. In addition, the Potency result in assay [2], in [18], in assay [11], in assay [16], in [12] and in assay [14] was “inactive” in each case. Also, in assay [17], the Potency result is “inactive”.

Turning to `c1coc(Cn2cccc2)c1`, the compound was called inactive in assay [1], in [15], in assay [3] and in assay [5]. For the same compound, the Potency result in assay [2], in assay [18], in assay [7], in assay [11], in [16] and in [12] was “inactive” in each case. Moreover, the Potency entry in assay [13], in assay [14] and in [17] was “inactive” in each case.

Regarding `C=CCOC(=O)CCCCCCCC`, the outcome in assay [1], in assay [3], in assay [4], in assay [5] and in assay [6] was inactive. Moreover, the Potency result in [18], in assay [7], in assay [16], in [12], in assay [14] and in assay [17] was “inactive” each time. The Potency in assay [11] is 63.8 µM (active); in assay [13], 40.2 µM (active).

Turning to `CCCC(C)C(O)CC` (configuration not stated), the compound was called inactive in assay [1], in assay [3], in assay [4], in assay [5] and in [6]. The Potency result in [18], in [7], in assay [11], in assay [16], in assay [12] and in assay [13] was “inactive” in each case. Moreover, the Potency entry in assay [14] is “inactive”.
